Test results published in PubChem BioAssay.
Entries with a potency or affinity are not part of this list. Calls of active or inactive are those of the source.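 The calls were made as follows, unless noted: active = fitted half-maximal concentration within the tested dose range, moderate curve steepness, a statistically real signal drop, and little compound fluorescence or tag-binding interference; inactive = the rest.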

Each molecule was assayed against Cell division control protein 42 homolog (Homo sapiens) (UniProt P60953) (assay: inhibition of fluorescent GTP binding to constitutively active Cdc42 – biochemical, multiplex bead flow cytometry, Bodipy-FL-GTP, dose response (AID 1333)). Conditions: bead-based flow cytometry; series mostly up to 100 µM.
Cell division control protein 42 homolog (Homo sapiens), sequence (P60953 whole entry, looked up): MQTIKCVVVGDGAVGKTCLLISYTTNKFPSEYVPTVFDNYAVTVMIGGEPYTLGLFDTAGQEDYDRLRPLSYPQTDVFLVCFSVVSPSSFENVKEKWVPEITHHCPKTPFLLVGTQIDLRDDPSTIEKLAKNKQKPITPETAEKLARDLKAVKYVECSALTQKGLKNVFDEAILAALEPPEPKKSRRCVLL
For COc1cccc(Nc2c(F)c(F)c(F)c(F)c2C(=O)O)c1, the outcome was “inactive”.
For COc1ccc(S(=O)(=O)Cc2ccc(C(=O)N3CCN(c4cc(Cl)ccc4C)CC3)o2)cc1, the outcome was “inactive”.
CCCCn1c(SCC(=O)c2ccccc2)nc2c1c(=O)[nH]c(=O)n2C was tested, and the outcome was “inactive”.
For CC1Cc2ccccc2N1S(=O)(=O)c1cccc(C(=O)NCCCO)c1 (stereo not drawn), the outcome was “inactive”.
In the case of COc1cc(/C=N/NC(=S)Nc2cccnc2)cc(OC)c1O, the outcome is reported as “inactive”.
For COc1cc2[nH]c(=S)nc(NCCC(C)C)c2cc1OC, the outcome was “inactive”.
In the case of O=C(CCc1nnc(-c2ccc3c(c2)OCO3)o1)N1CCC(c2ccc(F)cc2)C1 (stereo not drawn), the outcome is reported as “inactive”.
With COc1ccc(/C=N/NC(=S)Nc2cc(S(=O)(=O)N3CCOCC3)ccc2N2CCOCC2)cc1O the outcome was “inactive”.
In the case of COc1ccc(-c2c3c(nc4sc5c(=O)[nH]c(C)nc5c24)CCC3)cc1, the outcome is reported as “inactive”.
CC(C)CCNC(=O)CN(CCCN1CCOCC1)C(=O)Cn1nnc(-c2ccc(F)cc2)n1 was tested, and the outcome was “inactive”.
In the case of N#Cc1c(C(F)(F)F)cc(-c2ccc(Cl)cc2)[nH]c1=O, the outcome is reported as “inactive”.
For CCn1c2ccccc2c2nnc(SCC(=O)NCCOC)nc21, the outcome was “inactive”.
C/C(=N\NC(=O)c1c[nH]c2ccccc12)c1ccc(C)o1 was tested, and the outcome was “inactive”.
Cc1ccc(-c2noc(CN3C(C)CCCC3C)n2)cc1 (stereo not drawn) was tested, and the outcome was “inactive”.
COc1cc2c(cc1OC)-c1cc(NC3CCCCCCC3)nc(=O)n1CC2 was tested, and the outcome was “inactive”.
In the case of O=C(N/N=C/c1c(O)n(Cc2ccccc2)c(=O)c2ccccc12)c1cccnc1, the outcome is reported as “inactive”.
In the case of COC(=O)c1cccc(NC(=O)c2nn(C)c(=O)c3ccccc23)c1, the outcome is reported as “inactive”.
In the case of N#C/C(=C/c1ccc(-c2cc(C(=O)O)cc(C(=O)O)c2)o1)c1nc2ccccc2s1, the outcome is reported as “inactive”.
In the case of COc1ccc(/C=C2\SC(=S)NC2=O)cc1OS(=O)(=O)c1ccc(NC(C)=O)cc1, the outcome is reported as “inactive”.
CCc1nnc(NC(=O)CCC(=O)N2CCN(c3ccccn3)CC2)s1 was tested, and the outcome was “inactive”.
With Cc1cc(C(F)F)n2nc(C(=O)Nc3ccc(S(=O)(=O)N4CCCCCC4)cc3)nc2n1 the outcome was “inactive”.
With NC(=O)COC(=O)c1cccc2c1-c1ccccc1C2=O the outcome was “inactive”.
With Cc1nnc(OC(C)C)c2nn(-c3ccccc3F)c(C)c12 the outcome was “inactive”.
In the case of Oc1ccc(/C=N/NC(=S)N/N=C/c2ccc(O)cc2)cc1, the outcome is reported as “inactive”.
For C=CC#CC[N+]1(CC#Cc2ccccc2)CCOCC1, the outcome was “inactive”.
With CCN1/C(=C/c2ccc3cc(C)ccc3[n+]2C)Sc2ccc3sccc3c21 the outcome was “inactive”.
For O=[N+]([O-])c1ccc2c(c1)c(-c1ccccc1)nc1nncn12, the outcome was “inactive”.
In the case of O=S(=O)(N/N=C\c1cccnc1)c1ccccc1, the outcome is reported as “inactive”.
With COc1ccc(CCn2c(C(C)C)nc3c(c(=O)c4ccccc4n3C)c2=O)cc1 the outcome was “inactive”.
For CC(C)Cc1csc(NC(=O)c2ccccc2Cl)c1C(=O)O, the outcome was “inactive”.
With COc1ccccc1OCc1cccc(C(=O)O)c1 the outcome was “inactive”.
COc1ccc(OC)c(Nc2nc(-c3sc(N)nc3C)cs2)c1 was tested, and the outcome was “inactive”.
COc1ccc(C(=O)c2c(O)cc(-c3ccc(OC)cc3)oc2=O)cc1 was tested, and the outcome was “inactive”.
O=C(O)c1nnn(Cc2ccc(Br)cc2)c1C(=O)O was tested, and the outcome was “inactive”.
Cc1ccc(OCCn2cc(C(=O)O)c3ccccc32)cc1C was tested, and the outcome was “inactive”.
For COc1cc(/C=N/Nc2ncnc3sc4c(c23)CCC4)ccc1O, the outcome was “inactive”.
CC(=O)c1c(C)[nH]c(C(=O)N2CCc3ccccc3C2)c1C was tested, and the outcome was “inactive”.
For COc1ccc(S(=O)(=O)N2CCOCC2)cc1NC(=O)COc1cccnc1[N+](=O)[O-], the outcome was “inactive”.
For COc1ccc(/C=N/n2c(N)c(S(=O)(=O)c3cccs3)c3nc4ccccc4nc32)cc1OC, the outcome was “inactive”.

These molecules were tested against Cell division control protein 42 homolog (Homo sapiens) (UniProt P60953) (assay: inhibition of fluorescent GTP binding to wildtype Cdc42 – biochemical, multiplex bead flow cytometry, Bodipy-FL-GTP, dose response (AID 1334;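 active = fitted half-maximal concentration within the tested range, moderate curve steepness, significant signal drop, and little compound fluorescence or bead-linkage interference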)). Conditions: bead-based flow cytometry, Bodipy-FL-GTP binding to GST-Cdc42; at 100 µM (top of the series) unless noted.
Work on COc1cccc(Nc2c(F)c(F)c(F)c(F)c2C(=O)O)c1 yielded a fluorescence, percent of control (lower = inhibition) of 53.4%.
In the case of COc1ccc(S(=O)(=O)Cc2ccc(C(=O)N3CCN(c4cc(Cl)ccc4C)CC3)o2)cc1, the fluorescence, percent of control (lower = inhibition) is reported as 35.1%.
Molecule CCCCn1c(SCC(=O)c2ccccc2)nc2c1c(=O)[nH]c(=O)n2C has a fluorescence, percent of control (lower = inhibition) of 48.7%.
CC1Cc2ccccc2N1S(=O)(=O)c1cccc(C(=O)NCCCO)c1 (stereo not drawn) was tested, and the fluorescence, percent of control (lower = inhibition) was 38.5%.
Molecule COc1cc(/C=N/NC(=S)Nc2cccnc2)cc(OC)c1O has a fluorescence, percent of control (lower = inhibition) of 31.8%.
Work on COc1cc2[nH]c(=S)nc(NCCC(C)C)c2cc1OC yielded a fluorescence, percent of control (lower = inhibition) of 29.1%.
Molecule O=C(CCc1nnc(-c2ccc3c(c2)OCO3)o1)N1CCC(c2ccc(F)cc2)C1 (stereo not drawn) has a fluorescence, percent of control (lower = inhibition) of 36.1%.
COc1ccc(/C=N/NC(=S)Nc2cc(S(=O)(=O)N3CCOCC3)ccc2N2CCOCC2)cc1O gave a fluorescence, percent of control (lower = inhibition) of 65.8%.
COc1ccc(-c2c3c(nc4sc5c(=O)[nH]c(C)nc5c24)CCC3)cc1 showed a fluorescence, percent of control (lower = inhibition) of 38.2%.
For CC(C)CCNC(=O)CN(CCCN1CCOCC1)C(=O)Cn1nnc(-c2ccc(F)cc2)n1, the fluorescence, percent of control (lower = inhibition) was 98.9%.
For N#Cc1c(C(F)(F)F)cc(-c2ccc(Cl)cc2)[nH]c1=O, the fluorescence, percent of control (lower = inhibition) was 27.5%.
Molecule CCn1c2ccccc2c2nnc(SCC(=O)NCCOC)nc21 has a fluorescence, percent of control (lower = inhibition) of 50.8%.
C/C(=N\NC(=O)c1c[nH]c2ccccc12)c1ccc(C)o1 gave a fluorescence, percent of control (lower = inhibition) of 29.9%.
For Cc1ccc(-c2noc(CN3C(C)CCCC3C)n2)cc1 (stereo not drawn), the fluorescence, percent of control (lower = inhibition) was 51.1%.
COc1cc2c(cc1OC)-c1cc(NC3CCCCCCC3)nc(=O)n1CC2 was tested, and the fluorescence, percent of control (lower = inhibition) was 33.3%.
O=C(N/N=C/c1c(O)n(Cc2ccccc2)c(=O)c2ccccc12)c1cccnc1 was tested, and the fluorescence, percent of control (lower = inhibition) was 18.5%.
COC(=O)c1cccc(NC(=O)c2nn(C)c(=O)c3ccccc23)c1 was tested, and the fluorescence, percent of control (lower = inhibition) was 42.8%.
N#C/C(=C/c1ccc(-c2cc(C(=O)O)cc(C(=O)O)c2)o1)c1nc2ccccc2s1 was tested, and the fluorescence, percent of control (lower = inhibition) was 27%.
For COc1ccc(/C=C2\SC(=S)NC2=O)cc1OS(=O)(=O)c1ccc(NC(C)=O)cc1, the fluorescence, percent of control (lower = inhibition) was 30.9%.
Molecule CCc1nnc(NC(=O)CCC(=O)N2CCN(c3ccccn3)CC2)s1 has a fluorescence, percent of control (lower = inhibition) of 94%.
Cc1cc(C(F)F)n2nc(C(=O)Nc3ccc(S(=O)(=O)N4CCCCCC4)cc3)nc2n1 gave a fluorescence, percent of control (lower = inhibition) of 36.8%.
Molecule NC(=O)COC(=O)c1cccc2c1-c1ccccc1C2=O has a fluorescence, percent of control (lower = inhibition) of 33.4%.
Cc1nnc(OC(C)C)c2nn(-c3ccccc3F)c(C)c12 gave a fluorescence, percent of control (lower = inhibition) of 55.1%.
With Oc1ccc(/C=N/NC(=S)N/N=C/c2ccc(O)cc2)cc1 the fluorescence, percent of control (lower = inhibition) was 45%.
Work on C=CC#CC[N+]1(CC#Cc2ccccc2)CCOCC1 yielded a fluorescence, percent of control (lower = inhibition) of 97.9%.
CCN1/C(=C/c2ccc3cc(C)ccc3[n+]2C)Sc2ccc3sccc3c21 was tested, and the fluorescence, percent of control (lower = inhibition) was 41.6%.
O=[N+]([O-])c1ccc2c(c1)c(-c1ccccc1)nc1nncn12 showed a fluorescence, percent of control (lower = inhibition) of 31.3%.
In the case of O=S(=O)(N/N=C\c1cccnc1)c1ccccc1, the fluorescence, percent of control (lower = inhibition) is reported as 53.2%.
In the case of COc1ccc(CCn2c(C(C)C)nc3c(c(=O)c4ccccc4n3C)c2=O)cc1, the fluorescence, percent of control (lower = inhibition) is reported as 34.5%.
CC(C)Cc1csc(NC(=O)c2ccccc2Cl)c1C(=O)O showed a fluorescence, percent of control (lower = inhibition) of 29.8%.
Work on COc1ccccc1OCc1cccc(C(=O)O)c1 yielded a fluorescence, percent of control (lower = inhibition) of 64.9%.
Work on COc1ccc(OC)c(Nc2nc(-c3sc(N)nc3C)cs2)c1 yielded a fluorescence, percent of control (lower = inhibition) of 32.7%.
With COc1ccc(C(=O)c2c(O)cc(-c3ccc(OC)cc3)oc2=O)cc1 the fluorescence, percent of control (lower = inhibition) was 52.9%.
For O=C(O)c1nnn(Cc2ccc(Br)cc2)c1C(=O)O, the fluorescence, percent of control (lower = inhibition) was 58.8%.
Molecule Cc1ccc(OCCn2cc(C(=O)O)c3ccccc32)cc1C has a fluorescence, percent of control (lower = inhibition) of 60.4%.
COc1cc(/C=N/Nc2ncnc3sc4c(c23)CCC4)ccc1O showed a fluorescence, percent of control (lower = inhibition) of 33.9%.
In the case of CC(=O)c1c(C)[nH]c(C(=O)N2CCc3ccccc3C2)c1C, the fluorescence, percent of control (lower = inhibition) is reported as 107%.
Molecule COc1ccc(S(=O)(=O)N2CCOCC2)cc1NC(=O)COc1cccnc1[N+](=O)[O-] has a fluorescence, percent of control (lower = inhibition) of 36.2%.
COc1ccc(/C=N/n2c(N)c(S(=O)(=O)c3cccs3)c3nc4ccccc4nc32)cc1OC gave a fluorescence, percent of control (lower = inhibition) of 37.1%.
